HSF1 inhib – HSF1 inhibition; 300,000 tested, 0.77% active; NIH3T3-HGL HSE-luciferase, MG132-induced, luminescence 8 h; stronger effect = lower value; AID 2098; activity change, negative = inhibition, % at 7.5 µM (by protocol);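 active means more than half of replicate wells show activity change below -50%, luminescence cut by over half; inconclusive means some wells, but at most half, below -50%; inactive means no replicate well below -50%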;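 further: luciferase reports HSF-1 transcriptional activity via heat shock element; 0% = median of DMSO wells and -100% = zero luminescence signal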
GAA850 FXN act – increases GAA850 frataxin promoter reporter activity; HEK293 lucGAA850 FXN promoter luciferase reporter, 24 h; percent of 10 µM SAHA response; activation, % at 6 µM; 360,000 tested, 0.56% active;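 active means activation above the average of all compounds screened plus 3 SD, cutoff fixed separately per campaign, cut at about 7.5% in these data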;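 further: 0% = DMSO wells and 100% = 10 µM SAHA wells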
HSF-1 act – increases HSF-1 driven luciferase reporter signal | AID 504408 | activation, % at 9 µM | 300,000 tested, 1.7% active | NIH3T3-HGL HSF-1 luciferase reporter, MG132, 8 h; 100% = twice DMSO control signal;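 active means mean replicate activation of at least 50% with a set share of replicates each reaching 50%; inconclusive means only one of those two conditions met; inactive means mean below 50% and too few replicates reaching it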;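 further: 0% = median of the neutral control wells and 100% = twice that signal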
AHR act – human AHR activation; AHR-responsive luciferase reporter cells, luminescence; activation, % at 5 µM; 320,000 tested, 2.5% active; AID 2796; in the data active means activation above about 47%;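 further: 0% = vehicle wells and 100% = reference agonist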
Target sequence (P35869 whole entry, looked up): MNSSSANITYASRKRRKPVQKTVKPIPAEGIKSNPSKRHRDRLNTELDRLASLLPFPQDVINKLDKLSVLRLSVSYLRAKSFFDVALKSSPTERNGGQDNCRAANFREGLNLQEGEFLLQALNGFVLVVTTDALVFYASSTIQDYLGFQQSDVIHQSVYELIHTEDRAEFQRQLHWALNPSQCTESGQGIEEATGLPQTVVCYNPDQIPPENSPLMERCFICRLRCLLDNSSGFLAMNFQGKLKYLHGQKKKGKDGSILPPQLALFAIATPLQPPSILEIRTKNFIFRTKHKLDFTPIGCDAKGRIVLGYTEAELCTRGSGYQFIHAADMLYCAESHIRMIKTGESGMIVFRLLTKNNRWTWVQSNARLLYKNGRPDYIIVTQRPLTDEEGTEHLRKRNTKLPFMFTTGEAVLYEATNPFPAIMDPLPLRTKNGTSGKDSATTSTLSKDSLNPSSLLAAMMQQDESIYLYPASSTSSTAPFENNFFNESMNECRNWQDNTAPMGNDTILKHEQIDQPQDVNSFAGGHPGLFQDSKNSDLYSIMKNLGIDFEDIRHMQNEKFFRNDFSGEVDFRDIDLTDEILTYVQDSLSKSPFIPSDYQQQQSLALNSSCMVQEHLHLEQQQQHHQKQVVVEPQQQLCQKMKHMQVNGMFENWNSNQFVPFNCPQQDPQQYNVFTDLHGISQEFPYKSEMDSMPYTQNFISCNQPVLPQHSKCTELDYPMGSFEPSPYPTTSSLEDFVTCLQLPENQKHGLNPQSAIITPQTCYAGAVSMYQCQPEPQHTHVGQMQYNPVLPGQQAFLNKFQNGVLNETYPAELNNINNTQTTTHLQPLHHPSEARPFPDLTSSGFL
Active calls of the source: *; ? = inconclusive; · = no result shown. A selection: hits, their analogues and other compounds. The true share with any hit is near 4.6%.

SMILES	HSF1 inhib	GAA850 FXN act	HSF-1 act	AHR act
Nc1nc2nc(-c3ccccc3)cc(C(F)(F)F)c2s1	-10.7	3.0	18.8	67.8*
COc1ccccc1/C=C/C=N/NC(=O)c1cccs1	21.9	2.6	61.5*	-1.1
CN(C)c1ccc(CNc2ccc3c(c2)ncn3C(C)(C)C)cc1	-53.9*	-0.1	-62.3	0.9
COc1cc(C#Cc2c(-c3cncn3C)n(C)c3ccc(Br)cc23)cc(OC)c1	·	2.8	·	26.5
N#C/C(=C\c1ccc([N+](=O)[O-])cc1)c1nc(C2CC2)cs1	46.0	1.3	56.7*	9.9
CC1CCCN(C(=O)CSc2nnc(-c3ccc(O)cc3)o2)C1 (centres undefined)	-57.1*	0.9	-65.4	-1.5
CC(Nc1nc(N2CCCCC2)nc2ccccc12)c1ccccc1 (centres undefined)	-0.9	-7.2	2.5	1.0
CN1CCCN(C(=O)c2cccc(Br)c2)CC1	-3.1	-0.6	0.0	-1.9
O=c1[nH]c(=S)[nH]cc1S(=O)(=O)c1cccc(Cl)c1	6.1	0.6	12.2	·
COc1ccc(C(=O)NC(=S)NCc2cccnc2)cc1OC	-8.7	-1.6	-0.4	38.7
CC/C(=N\NC(=O)c1ccc2c(c1)OCO2)c1ccccc1	7.1	-2.5	0.3	·
COc1ccc(CN(C(=O)c2cc3ccccc3oc2=O)C2CCS(=O)(=O)C2)cc1OC (centres undefined)	22.5	6.2	56.2*	8.6
Cc1ccccc1NC(=O)C(=Cc1ccc(C(=O)O)cc1)C(=O)Nc1ccccc1C	84.6	-7.8	146.1*	·
CCCC1=[N+](CC(=O)c2ccccc2)CCn2c(C)ccc21	-3.9	-0.8	-2.0	49.5*
Cc1ccc(C2=NN=C(NC(=O)CSc3nnc4c5ccccc5n(C)c4n3)SC2)cc1	-42.6	-0.1	-47.5	77.1*
Nc1ccccc1C(=O)NNC1=C(C(=O)C(F)(F)F)CCC1	-52.3*	2.3	-60.7	15.5
c1ccc(-c2nc3ccccc3s2)nc1	31.4	3.2	57.8*	30.3
C=CCNC(=O)C1CC1(c1cccc(C)c1)c1cccc(C)c1 (centres undefined)	0.3	1.3	-11.4	0.4
CCOCCCn1c(SCC(=O)NCc2ccco2)nc2c(sc3ccccc32)c1=O	2.4	0.2	11.9	2.8
Cc1ccc(S(=O)(=O)NC2c3cccc4cccc(c34)C2Sc2ncccn2)cc1 (centres undefined)	-10.5	3.7	3.2	3.9
Cc1cc(C)c(S(=O)(=O)NC(CC(=O)O)c2cccc([N+](=O)[O-])c2)c(C)c1 (centres undefined)	-1.6	1.6	3.9	1.0
Cc1ccc(Nc2nc(NCC3CCCO3)nc(N)c2[N+](=O)[O-])cc1 (centres undefined)	-4.2	4.1	-1.6	26.0
Cc1sc(N)nc1-c1ccc2c(c1)OCCO2	-4.0	1.9	-5.1	8.4
CSC1=NC(C(Cl)(Cl)Cl)N=C(c2ccccc2)N1 (centres undefined)	-1.8	-7.2	1.2	7.0
CC(=O)N1CCN(c2ccc(NC(=O)c3ccccc3Cl)cc2)CC1	1.6	1.8	-17.2	-3.1
SMILES	HSF1 inhib	GAA850 FXN act	HSF-1 act	AHR act
O=C(NNc1nc(=O)c2cccnc2s1)c1ccccc1O	-3.5	-0.2	1.1	49.2*
COc1ccc(C(=O)Nc2ccc(C)cc2C(=O)c2ccccc2)cc1	7.6	3.0	18.0	36.3
COc1ccccc1NC(=O)c1oc2ccccc2c1NC(=O)C1CC1	9.5	-2.5	15.9	63.5*
CC1CCCN(C(C(=O)Nc2ccc3c(c2)OCCO3)c2ccccc2)C1 (centres undefined)	13.9	-0.8	11.4	0.7
CCOC(=O)C(CC)(CC)C(=O)/C=C/c1cccc(Br)c1	159.4	2.1	251.0*	0.7
O=C1c2ccccc2NC(c2ccccc2O)N1c1ccc(F)cc1 (centres undefined)	4.3	-0.2	37.0	8.4
CC(C)Nc1nc(NC(C)C)nc(Oc2ccc(/C=N/O)cc2)n1	-7.2	4.7	-6.7	0.0
N#CC1C(C#N)N2CCCN2C1c1ccc(Br)cc1 (centres undefined)	4.2	1.0	28.0	27.1
COCCn1c(C)cc(C(=O)COC(=O)c2ccccc2Br)c1C	-90.1*	-13.9	-91.0	-1.2
O=C(NCCc1csc(-c2cccnc2)n1)c1cccc2ccccc12	-5.0	0.2	-12.0	57.1*
O=C(CSc1cccs1)Nc1ccc(Cl)cc1	38.8	3.4	65.5*	0.0
Cc1nc(SCc2nc3c(C)cccc3[nH]2)c2oc3ccccc3c2n1	·	4.0	·	16.2
Nc1ccccc1SCc1ccccc1Cl	-3.6	2.0	-6.1	67.4*
O=c1[nH]c2cc3c(cc2cc1CN(Cc1cccnc1)C(=S)NCc1ccco1)OCO3	-0.8	-0.5	17.4	65.8*
Cc1ccc(NC(=O)CCc2c(C)nn(-c3ccc(N4CCCCC4)nn3)c2C)cc1C	36.3	1.6	56.0*	10.5
Cc1ccccc1OCC(=O)Nc1ccccc1N1CCOCC1	-5.8	2.7	-3.9	3.2
O=C(CNC(=O)c1cccs1)c1ccc([N+](=O)[O-])cc1	6.4	6.7	-2.1	77.8*
CC(=O)N1CCN(c2ccccc2NC(=O)c2cc(Br)ccc2Cl)CC1	11.3	-1.1	-4.6	20.4
O=C(CSCCO)Nc1cccc2ccccc12	-15.2	-2.3	-2.7	9.4
COc1ccc(/C=N/NC(=O)c2cccnc2)cc1CSc1nc2ccccc2s1	4.4	-3.7	-0.2	54.4*
COC(=O)c1ccc(CSc2nc3ccccc3c(=O)n2CC(C)C)o1	36.3	4.5	71.5*	1.1
COc1cc(Cl)ccc1NC(=O)COc1ccccc1C(=O)NN	10.9	2.6	29.5	76.5*
Cc1ccc(C)c(Oc2cc(NC(=O)CCCn3nc(C)c([N+](=O)[O-])c3C)cc([N+](=O)[O-])c2)c1	34.1	2.8	72.1*	-3.4
CCOc1nc(Nc2ccccc2F)nc(OCC)n1	-1.3	6.2	4.1	7.2
CC(C)CCc1c(O)nc(SCC(=O)N2CCCCCC2)[nH]c1=O	-74.0*	0.2	-78.5	0.0
SMILES	HSF1 inhib	GAA850 FXN act	HSF-1 act	AHR act
Cc1ccc(N2CN=c3s/c(=C\c4ccccn4)c(=O)n3C2)cc1	-51.9*	0.8	-59.0	-3.9
Cc1ccc(NC(=O)c2cc(C)nc3ccccc23)cc1	6.7	2.4	13.8	67.5*
C/C(=N\N=C(N)N)c1ccc(C)c(C)c1	1.5	5.1	-1.0	59.4*
O=C(O)c1ccccc1C(=O)Nc1ccc(Oc2cccc(C(F)(F)F)c2)nc1	-3.4	2.7	2.1	1.6
COc1cc2c(cc1NC(=S)Nc1cccc3ccccc13)oc1ccccc12	-3.4	3.2	-2.2	71.6*
Cc1ccc(C)c2[nH]c(=O)c(CN(Cc3ccco3)C(=S)NCC3CCCO3)cc12 (centres undefined)	57.2	1.2	76.8*	7.7
O=C(NCC1CCCC(CNC(=O)Nc2ccc(Cl)cn2)C1)Nc1ccc(Cl)cn1 (centres undefined)	28.6	3.2	55.7*	9.9
Cc1ccnc(NC(=O)CNC(=O)c2sc3ccccc3c2Cl)c1	-11.8	1.1	-5.8	2.4
COc1nc(-c2ccccc2)ncc1S(=O)(=O)c1ccccc1	-5.8	2.4	-5.8	2.5
COc1cccc(C(=O)NNC(=O)c2sccc2-n2cccc2)c1	-4.0	0.2	-3.3	69.0*
CC(C)N(Cc1nc(-c2ccc(Cl)cc2)no1)C(=O)CN(C)S(=O)(=O)c1ccc(Cl)cc1	38.0	-5.7	84.8*	-3.7
COc1ccc(NC(=O)N2CCCc3ccccc32)cc1	2.9	0.5	2.5	4.4

High-throughput results: PubChem, several laboratories
